Measurements taken from PubChem BioAssay (NCI).
The panel holds about 83,000 compounds, 20% with a hit somewhere; the sample as a whole holds those more often.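 Results are percent growth after 48 hours of single-concentration exposure. 100 means growth as in untreated cells, lower positive values show inhibition; negative values down to -100 show cell death.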

Legend:
Assay in all cases: NCI-60 one-dose screen, 48 h (100 = growth as untreated, 0 = no growth, -100 = all killed)
Settings in all cases: 10 µM unless noted; active means growth percent below 10; inactive means the rest
NCI-H23 lung = tested on: NCI-H23 lung
NCI-H226 lung = tested on: NCI-H226 lung
NCI-H322M lung = tested on: NCI-H322M lung
HOP-62 NSCLC = tested on: HOP-62 NSCLC
NCI-H460 lung = tested on: NCI-H460 lung
HOP-92 NSCLC = tested on: HOP-92 NSCLC
NCI-H522 lung = tested on: NCI-H522 lung
A549/ATCC NSCLC = tested on: A549/ATCC NSCLC
786-0 renal = tested on: 786-0 renal
COLO 205 colon = tested on: COLO 205 colon
DU-145 prostate = tested on: DU-145 prostate
K-562 leukemia = tested on: K-562 leukemia
MALME-3M melanoma = tested on: MALME-3M melanoma
MDA-MB-231 breast = tested on: MDA-MB-231 breast
RXF 393 renal = tested on: RXF 393 renal
SF-268 CNS = tested on: SF-268 CNS
SF-295 CNS = tested on: SF-295 CNS
SF-539 CNS = tested on: SF-539 CNS
UACC-257 melanoma = tested on: UACC-257 melanoma
M14 melanoma = tested on: M14 melanoma

Measured: growth

C/C=C/C1OCC(CC)C(CCC)O1 (stereo not given)
inactive: NCI-H23 lung 113% | NCI-H226 lung 111% | NCI-H322M lung 111% | HOP-62 NSCLC 111% | NCI-H460 lung 109% | HOP-92 NSCLC 110% | NCI-H522 lung 91.1% | A549/ATCC NSCLC 88% | 786-0 renal 111% | COLO 205 colon 114% | DU-145 prostate 115% | K-562 leukemia 89.3% | MALME-3M melanoma 114% | MDA-MB-231 breast 100% | RXF 393 renal 124% | SF-268 CNS 101% | SF-295 CNS 113% | SF-539 CNS 99.1% | UACC-257 melanoma 93.5% | M14 melanoma 104%

CCOC(=O)CO
inactive: NCI-H23 lung 104% | NCI-H226 lung 99.8% | NCI-H322M lung 98.2% | HOP-62 NSCLC 104% | NCI-H460 lung 106% | HOP-92 NSCLC 95.6% | NCI-H522 lung 97% | A549/ATCC NSCLC 102% | 786-0 renal 105% | COLO 205 colon 117% | DU-145 prostate 120% | K-562 leukemia 97.4% | MALME-3M melanoma 87% | MDA-MB-231 breast 109% | RXF 393 renal 93.7% | SF-268 CNS 115% | SF-295 CNS 103% | SF-539 CNS 119% | UACC-257 melanoma 102% | M14 melanoma 104%

CC(=O)OC(C)c1cccc(C#N)c1 (stereo not given)
inactive: NCI-H23 lung 103% | NCI-H226 lung 94.7% | NCI-H322M lung 104% | HOP-62 NSCLC 94.8% | NCI-H460 lung 108% | HOP-92 NSCLC 91.3% | NCI-H522 lung 103% | A549/ATCC NSCLC 98.6% | 786-0 renal 104% | COLO 205 colon 113% | DU-145 prostate 108% | K-562 leukemia 103% | MALME-3M melanoma 103% | MDA-MB-231 breast 108% | RXF 393 renal 110% | SF-268 CNS 103% | SF-295 CNS 102% | SF-539 CNS 101% | UACC-257 melanoma 100% | M14 melanoma 97.4%

CC(=O)c1cccc(N(C)S(=O)(=O)c2ccc(C)cc2)c1
inactive: NCI-H23 lung 93% | NCI-H226 lung 95.7% | NCI-H322M lung 90.4% | HOP-62 NSCLC 92.8% | NCI-H460 lung 104% | HOP-92 NSCLC 72.3% | NCI-H522 lung 82.9% | A549/ATCC NSCLC 95.9% | 786-0 renal 94% | COLO 205 colon 116% | DU-145 prostate 98.2% | K-562 leukemia 47.8% | MALME-3M melanoma 84% | MDA-MB-231 breast 93.1% | RXF 393 renal 116% | SF-268 CNS 93% | SF-295 CNS 93.2% | SF-539 CNS 79.1% | UACC-257 melanoma 94.7% | M14 melanoma 77.6%

C=CCc1cc(OC)c(OC)c(OC)c1
inactive: NCI-H23 lung 95.6% | NCI-H226 lung 104% | NCI-H322M lung 117% | HOP-62 NSCLC 104% | NCI-H460 lung 97.1% | HOP-92 NSCLC 108% | NCI-H522 lung 101% | A549/ATCC NSCLC 96.2% | 786-0 renal 108% | COLO 205 colon 108% | DU-145 prostate 102% | K-562 leukemia 105% | MALME-3M melanoma 109% | MDA-MB-231 breast 99% | RXF 393 renal 103% | SF-268 CNS 95.3% | SF-295 CNS 113% | SF-539 CNS 114% | UACC-257 melanoma 99.1% | M14 melanoma 103%

O=C1CSc2ccccc2N1
inactive: NCI-H23 lung 99.8% | NCI-H226 lung 111% | NCI-H322M lung 109% | HOP-62 NSCLC 101% | NCI-H460 lung 107% | HOP-92 NSCLC 83.9% | NCI-H522 lung 104% | A549/ATCC NSCLC 96.5% | 786-0 renal 117% | COLO 205 colon 108% | DU-145 prostate 116% | K-562 leukemia 122% | MALME-3M melanoma 108% | MDA-MB-231 breast 115% | RXF 393 renal 120% | SF-268 CNS 104% | SF-295 CNS 110% | SF-539 CNS 129% | UACC-257 melanoma 101% | M14 melanoma 113%

O=C(O)C1CCCN1C(=O)OCc1ccccc1 (stereo not given)
inactive: NCI-H23 lung 104% | NCI-H226 lung 108% | NCI-H322M lung 104% | HOP-62 NSCLC 127% | NCI-H460 lung 102% | HOP-92 NSCLC 122% | NCI-H522 lung 85.6% | A549/ATCC NSCLC 93.7% | 786-0 renal 106% | COLO 205 colon 107% | DU-145 prostate 118% | K-562 leukemia 99.1% | MALME-3M melanoma 108% | MDA-MB-231 breast 128% | RXF 393 renal 139% | SF-268 CNS 107% | SF-295 CNS 107% | SF-539 CNS 107% | UACC-257 melanoma 105% | M14 melanoma 99.1%

COc1cc(CC#N)c([N+](=O)[O-])cc1OC
inactive: NCI-H23 lung 96% | NCI-H226 lung 105% | NCI-H322M lung 105% | HOP-62 NSCLC 113% | NCI-H460 lung 106% | HOP-92 NSCLC 99.8% | NCI-H522 lung 102% | A549/ATCC NSCLC 102% | 786-0 renal 102% | COLO 205 colon 110% | DU-145 prostate 109% | K-562 leukemia 94.8% | MALME-3M melanoma 111% | MDA-MB-231 breast 99.9% | RXF 393 renal 112% | SF-268 CNS 103% | SF-295 CNS 110% | SF-539 CNS 102% | UACC-257 melanoma 103% | M14 melanoma 109%
